High-throughput results from PubChem.
Giardia FBPA inh = qHTS Assay for Inhibitors of Fructose-1,6-bisphosphate Aldolase from Giardia Lamblia | AID 2451, 2010 | 290,000 compounds, 0.71% hits | Potency, µM (highest dose often 59.6 µM), actives largely listed as inhibitors | A8B2U2 | purified Giardia FBPA; note: nearly all actives have a fitted effect of over 55% in size
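40 nM FBPA preincubated 10 min at RT with compound (up to 57.5 uM final), then substrate plus GAPDH/TPI/NAD/arsenate coupling and diaphorase/resazurin added. Fluorescence read after 20 min at RT, 525/598 nm.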
LmPK inh = qHTS Assay for Inhibitors of Leishmania Mexicana Pyruvate Kinase (LmPK) | 290,000 compounds, 0.37% hits | Potency, µM (top dose mostly 57.5 µM), hits mostly inhibitors | purified LmPK, Kinase-Glo ATP luminescence, 1 h | Q27686
Target sequence (Q27686 whole entry, looked up): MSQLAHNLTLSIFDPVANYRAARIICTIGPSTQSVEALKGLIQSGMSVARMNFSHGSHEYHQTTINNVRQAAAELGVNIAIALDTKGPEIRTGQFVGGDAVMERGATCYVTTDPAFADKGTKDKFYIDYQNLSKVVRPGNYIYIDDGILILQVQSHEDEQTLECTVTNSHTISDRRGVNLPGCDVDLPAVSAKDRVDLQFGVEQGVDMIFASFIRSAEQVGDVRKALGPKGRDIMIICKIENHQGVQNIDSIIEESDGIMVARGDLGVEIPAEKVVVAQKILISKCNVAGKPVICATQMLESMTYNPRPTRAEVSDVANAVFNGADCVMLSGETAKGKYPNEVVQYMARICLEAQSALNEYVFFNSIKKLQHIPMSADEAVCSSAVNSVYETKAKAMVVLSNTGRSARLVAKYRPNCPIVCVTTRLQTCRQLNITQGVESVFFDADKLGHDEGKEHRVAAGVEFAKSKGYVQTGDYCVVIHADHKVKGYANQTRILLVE
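Purified LmPK (0.1 nM) with 0.5 mM PEP and 0.1 mM ADP in imidazole buffer pH 7.2 with MgCl2/KCl, 1 h at room temperature. ATP formed was read by luciferase luminescence and normalized to no-enzyme and uninhibited controls.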
TbPYK inhibitor = qHTS of Trypanosoma Brucei Inhibitors; TbPYK enzyme, Kinase-Glo Plus ATP luminescence, 45 min; AID 624173, 2012; Potency, µM (highest dose often 76.8 µM), usual class: inhibitors; 410,000 compounds, 0.12% hits; pyruvate kinase (Trypanosoma brucei), Q57TT1; note: nearly all actives have a fitted effect of over 50% in size
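TbPYK + substrate in 50 mM TEA pH 7.2, 100 mM KCl, 10 mM MgCl2, 0.05% BSA, 0.01% Tween-20; cpd pinned; ADP 130 uM final; 45 min RT; Kinase-Glo Plus 10 min; luminescence endpoint.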
RE007 growth inh = qHTS Assay for Inhibitors of the HIV-1 protein Vpr; S. pombe RE007 Vpr strain, BacTiter-Glo ATP luminescence, 24 h; Potency, µM (top dose mostly 92.2 µM), actives largely listed as inhibitors; 360,000 compounds, 0.21% hits; AID 651644, 2012; active = well fitted falling curve with a large enough effect; inconclusive = small, poorly fitted or top-dose-only effect; inactive = no such curve, though single readings can be large or run the other way; note: nearly all actives have a fitted effect of over 50% in size
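Fission yeast strain RE007, carrying one chromosomally integrated HIV-1 vpr copy, was seeded at OD 0.01 in PMG+AL medium with 23 nL pinned compound. After 24 h at 30 °C and 99% humidity, viability was read by BacTiter-Glo luminescence.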
CHX counter = Cycloheximide Counterscreen for Small Molecule Inhibitors of Shiga Toxin; cell reporter, cycloheximide protein synthesis inhibition counterscreen; max response, %; 300,000 compounds, 12% hits; AID 2314, 2010; in the data active = max response mostly above about 13%, no sharp cut-off; inactive = mostly below about 14%; note: read at 38.3 µM for the half of the compounds with a filed dose
Shiga inhibitor = A qHTS for Small Molecule Inhibitors of Shiga Toxin; Vero cells, Shiga toxin protein synthesis inhibition reporter; inhibition, % at 38.7 µM; 290,000 compounds, 9.2% hits; in the data active = inhibition mostly above about 28%, no sharp cut-off; inactive = mostly below about 43%
Each line names hits and unclear results; the compound was inactive in the other large screens. This is one part of a sample in which hits are shown more often than they occur. Unless noted, calls come from the whole dose curve; as a rule, active = well fitted curve in the direction sought with a large enough effect; inconclusive = small, poorly fitted or top-dose-only effect, or another doubt; inactive = no such curve, though single readings can be large; an effect the other way counts as inactive or inconclusive.

FCCCOc1ccc(-c2nccc(-c3ccc(F)cc3)n2)cc1	none
CC(CNC(=O)COc1ccccc1)OC(=O)Nc1cccc(Cl)c1 (stereo not given)	none
O[C@@H](CNC[C@H](O)c1ccccc1)c1ccccc1	none
Cc1ccc(-c2csc(/C(C#N)=C/c3ccccc3Cl)n2)cc1	none (no result: Giardia FBPA inh, LmPK inh, RE007 growth inh, CHX counter, Shiga inhibitor)
CC1SCC(=NOCc2ccccc2)CS1 (stereo not given)	CHX counter 38, Shiga inhibitor 114
O=S(=O)(NCc1nc2ccccc2[nH]1)c1ccccc1	Shiga inhibitor 31 (no result: Giardia FBPA inh)
COc1ccc(NC(=O)C2CCN(S(=O)(=O)c3c(C)noc3/C=C/c3cccs3)CC2)cc1Cl	none (no result: Giardia FBPA inh, LmPK inh, RE007 growth inh)
O=C(c1cc2ccccc2oc1=O)N(Cc1ccccc1)C1CCS(=O)(=O)C1 (stereo not given)	CHX counter 40, Shiga inhibitor active
CCc1c(C)[nH]c(C(=O)OCc2ccccc2)c1C	CHX counter 28, Shiga inhibitor 81
Cc1cccc(NC(=O)N2CCN(Cc3ccc(Cl)cc3)CC2)c1	none
CN(Cc1ccon1)Cc1cn(C)nc1-c1ccc(Oc2ccccc2)cc1	none
CC1(C)O[C@H]2O[C@@H]([C@H](O)CON3C(=O)c4ccccc4C3=O)[C@H](O)[C@H]2O1	none (no result: LmPK inh, TbPYK inhibitor, RE007 growth inh, CHX counter, Shiga inhibitor)
COc1ccc(C(=O)NN/C=C/C(=O)c2ccc(Br)cc2)cc1	none (no result: Giardia FBPA inh, LmPK inh, CHX counter, Shiga inhibitor)
COc1ccc(OC)c(-c2noc(N3CCN(c4ccc(Cl)cc4)CC3)n2)c1	none (no result: Giardia FBPA inh, LmPK inh, RE007 growth inh, CHX counter, Shiga inhibitor)
CCOc1ccc(NC(=O)C2CC(=O)N(c3ccc(C(C)C)cc3)C2)cc1 (stereo not given)	none (no result: Giardia FBPA inh, LmPK inh, RE007 growth inh, CHX counter, Shiga inhibitor)
Cc1oc2ncn(CC(C)C)c(=O)c2c1C(=O)NCCCN(Cc1ccccc1)C(C)C	none (no result: Giardia FBPA inh, LmPK inh, RE007 growth inh, CHX counter, Shiga inhibitor)
Cc1cc(C)n2nc(SCCOc3ccccc3F)nc2n1	CHX counter 26, Shiga inhibitor 114
O=C(CSc1ccc(-c2cccc([N+](=O)[O-])c2)nn1)NCc1ccccc1	none
Cc1[nH]c2ccccc2c1CC#N	none
COc1ccc(-c2cc(-c3ccccc3)nc(NN)n2)cc1OC	Giardia FBPA inh inconclusive, CHX counter 17
COc1ccc2c(c1OC)C(=O)OC2Nc1nc(-c2ccc(-c3ccccc3)cc2)cs1 (stereo not given)	RE007 growth inh inconclusive, CHX counter 80, Shiga inhibitor 121
CN(C)C(Cc1ccc(C#N)cc1)C(=O)c1ccccc1 (stereo not given)	CHX counter 29.5
CCC(C)C(NC(=O)OC(C)(C)C)C(=O)NC1COC2CC(n3cc(C)c(=O)[nH]c3=O)OC12 (stereo not given)	none (no result: LmPK inh, TbPYK inhibitor, RE007 growth inh)
CCOc1ccc2nc(NC(=O)C3CCCN(S(=O)(=O)c4c(C)noc4C)C3)sc2c1 (stereo not given)	CHX counter 25, Shiga inhibitor 28
Cc1ccc(CNCC(O)(c2ccccc2)c2ccccc2)cc1	CHX counter 15
COc1ccccc1CNC(=O)C(Cc1ccccc1)NS(=O)(=O)c1ccc2c(c1)CCN2C(C)=O (stereo not given)	none (no result: Giardia FBPA inh, LmPK inh, RE007 growth inh, CHX counter, Shiga inhibitor)
CN(Cc1cccc2cnccc12)C(=O)CCc1nnc(CCc2ccccc2)o1	CHX counter 37, Shiga inhibitor 47
CCCCNc1ncnc2c1nnn2C	none (no result: Giardia FBPA inh, LmPK inh, RE007 growth inh, CHX counter, Shiga inhibitor)
CC(=O)N=c1sc2ccccc2n1C	none
COc1ccc(N=C2SC(CC(=O)Nc3cccc(Cl)c3)C(=O)N2Cc2ccco2)cc1 (stereo not given)	CHX counter 37, Shiga inhibitor 16
O=C(N/N=C/c1cccc2nccnc12)c1ccccc1O	Giardia FBPA inh inconclusive, CHX counter 19.3, Shiga inhibitor 37.0
Cc1ccc2c(CC(=O)Nc3nnc(C(C)C)s3)coc2c1C	none (no result: Giardia FBPA inh, LmPK inh, RE007 growth inh, CHX counter, Shiga inhibitor)
Cn1cc([N+](=O)[O-])c(C(=O)N/N=C/c2ccccc2)n1	none
Cc1cc2c(s1)c1cnn(Cc3cccc(F)c3F)c(=O)c1n2C	none (no result: Giardia FBPA inh, LmPK inh, TbPYK inhibitor, RE007 growth inh)
CCc1ccc(OCC(=O)N(Cc2ccc(C)o2)C2CCS(=O)(=O)C2)cc1 (stereo not given)	none (no result: Giardia FBPA inh, LmPK inh, RE007 growth inh, CHX counter, Shiga inhibitor)
